# Values joined by “and” are separate entries in the source; they are usually repeats but may differ in a detail not shown here. Equal values may be shown once. Inconclusive results are not listed. Entries that show only a call come without a potency. Where a structure was tested more than once in an assay, its records may differ in their call. Active and inactive are the calls of the source. Unless noted, calls follow the shape of the dose curve; as a rule, active = well fitted curve in the direction sought with a large enough effect; inconclusive = small, poorly fitted or top-dose-only effect, or another doubt; inactive = no such curve, though single readings can be large; an effect the other way counts as inactive or inconclusive.
# Columns and labels:
# [1] = target: Cytochrome P450 2C9 (Homo sapiens) (UniProt P11712); experiment: Cytochrome P450 family 2 subfamily C member 9 (CYP2C9) small molecule antagonists: luciferase biochemical (cell-free) qHTS assay (AID 1645842; active = well fitted curve in the direction sought with a large enough effect in the repeat runs; an effect the other way counts as inactive or inconclusive; also: nearly all actives have a fitted effect of over 55% in size; also: potency is read from the fitted curve at half-maximal effect)
# Chain of Cytochrome P450 2C9 (Homo sapiens) (P11712 whole entry, looked up): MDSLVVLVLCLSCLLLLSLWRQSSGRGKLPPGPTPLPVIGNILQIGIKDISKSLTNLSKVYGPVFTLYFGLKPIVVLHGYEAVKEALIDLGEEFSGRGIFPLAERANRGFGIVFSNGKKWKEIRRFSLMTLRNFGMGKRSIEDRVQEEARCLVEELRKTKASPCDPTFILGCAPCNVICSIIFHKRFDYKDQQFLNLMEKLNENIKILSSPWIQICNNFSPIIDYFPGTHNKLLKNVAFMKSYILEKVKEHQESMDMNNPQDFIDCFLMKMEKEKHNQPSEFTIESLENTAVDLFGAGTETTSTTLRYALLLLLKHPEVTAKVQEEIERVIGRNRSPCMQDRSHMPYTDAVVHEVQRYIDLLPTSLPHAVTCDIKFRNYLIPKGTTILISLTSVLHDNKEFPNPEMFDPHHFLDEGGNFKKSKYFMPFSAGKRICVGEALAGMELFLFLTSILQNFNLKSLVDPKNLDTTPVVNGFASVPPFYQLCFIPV
# Method in brief: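 Luminescence, after 20 min with luciferin detection reagent, reflected CYP2C9 turnover during a 1 h NADPH-driven reaction at 37C. Enzyme-substrate mix contained 0.4% bovine serum albumin and was preincubated with compound 10 min at room temperature.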
# [2] = Primary qHTS for inhibitors of nuclear receptor binding SET domain protein 2 (NSD2) in an isogenic RCH-ACV NSD2 p.E1099K mutant (9B) (AID 1645876); also: nearly all actives have a fitted effect of over 70% in size; also: potency is read from the fitted curve at half-maximal effect
# [3] = Primary qHTS for inhibitors of nuclear receptor binding SET domain protein 2 (NSD2) in an RCH-ACV wild type WT cells (2C) (AID 1645877); also: nearly all actives have a fitted effect of over 70% in size; also: potency is read from the fitted curve at half-maximal effect
# [4] = Cytotoxicity counterscreen for inhibitors of SARS-CoV-2 cell entry (AID 1645845; calls by dose curve; also: nearly all actives have a fitted effect of over 50% in size)
# Method in brief: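 Expi293F/hACE2 cells seeded overnight; cpd pin-transferred in DMSO, 1 h preincubation, + media, 48 h 37 C 5% CO2; ATPLite 1step luminescence; normalized to cells and no cells.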
# [5] = Primary qHTS to identify inhibitors of SARS-CoV-2 cell entry (AID 1645846; calls by dose curve; also: nearly all actives have a fitted effect of over 45% in size; also: potency is read from the fitted curve at half-maximal effect); details: activity change, negative = inhibition: at 57.1 µM (top of the series) unless noted
# Method in brief: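 Data are normalized to wells receiving SARS-CoV-2-S pseudoparticles and those given bald particles. Entry signal was luciferase luminescence in stable hACE2 Expi293F cells, 48 hr post-infection, after 1 hr compound pretreatment.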
# [6] = target: Glutathione peroxidase 1 (Homo sapiens) (UniProt P07203); experiment: Primary qHTS Assay for Inhibitors of Recombinant Selenoprotein Glutathione Peroxidase 1 (GPX1) (AID 1845191); also: nearly all actives have a fitted effect of over 65% in size; also: potency is read from the fitted curve at half-maximal effect
# Chain of Glutathione peroxidase 1 (Homo sapiens) (P07203 whole entry, looked up): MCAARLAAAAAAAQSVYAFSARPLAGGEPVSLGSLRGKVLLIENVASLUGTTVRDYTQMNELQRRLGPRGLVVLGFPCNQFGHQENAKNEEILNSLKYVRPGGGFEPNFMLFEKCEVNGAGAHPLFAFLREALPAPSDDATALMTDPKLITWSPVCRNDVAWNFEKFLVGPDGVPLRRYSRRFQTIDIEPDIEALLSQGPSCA
# Method in brief: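 Recombinant GPX1 (10 nM final) was preincubated with compound for 30 min at room temperature, then reacted with 1 mM GSH, 0.5 mM CHP, 0.5 mM NADPH and 100 nM glutathione reductase; NADPH fluorescence (340/450 nm) was read at 0 and 15 min.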
# [7] = target: N-terminal Xaa-Pro-Lys N-methyltransferase 1 (Homo sapiens) (UniProt Q9BV86); experiment: Confirmatory qHTS for Inhibitors of N-terminal methyltransferase 1 (NTMT1): MTaseGlo Assay (AID 1645874);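 also: luminescence from SAH made as NTMT1 methylates SPKRIA peptide using SAM; nearly all actives have a fitted effect of over 65% in size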
# Chain of N-terminal Xaa-Pro-Lys N-methyltransferase 1 (Homo sapiens) (Q9BV86 whole entry, looked up): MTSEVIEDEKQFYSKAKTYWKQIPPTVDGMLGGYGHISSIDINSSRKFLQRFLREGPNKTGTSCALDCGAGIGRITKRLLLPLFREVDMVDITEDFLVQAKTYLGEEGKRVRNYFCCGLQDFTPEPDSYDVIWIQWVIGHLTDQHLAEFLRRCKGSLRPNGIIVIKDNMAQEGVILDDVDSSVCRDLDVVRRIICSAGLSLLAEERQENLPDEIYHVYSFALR
# Method in brief: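 NTMT1 (125 nM) preincubated 15 min with compound and 100 uM SAM, then 1 uM SPKRIA peptide added for 30 min at room temperature. SAH detected by MTase-Glo luminescence; normalized to no-enzyme and DMSO controls, fitted to 4-parameter Hill.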
smiles,measurement,setting,value
CCCCCCCCCC(=O)O[C@H]1CC[C@H]2[C@@H]3CCC4=CC(=O)CC[C@@H]4[C@H]3CC[C@]12C,Potency,[1],12.3 µM (active)
same,Potency,[2],inactive
same,Potency,[3],inactive
O=C(O)Cc1cccc2ccccc12,Potency,[4],inactive
COc1ccc2[nH]cc(CCNC(C)=O)c2c1,Potency,[4],inactive
O=c1c(C2CC(c3ccc(-c4ccc(Br)cc4)cc3)Cc3ccccc32)c(O)sc2ccccc12 (stereo unspecified),Potency,[1],9.77 µM (active)
same,Potency,[5],14.1 µM (active)
same,Potency,[6],22.7 µM (active)
CCCOC(=O)c1cncn1C(C)c1ccccc1 (stereo unspecified),Potency,[1],13.8 µM (active)
same,Potency,[2],inactive
same,Potency,[3],inactive
CCN[C@@H](C)Cc1ccccc1,Potency,[1],inactive
same,Potency,[2],inactive
same,Potency,[3],inactive
C[C@]12CCC(=O)C=C1CC[C@@H]1[C@@H]2CC[C@@]2(C)[C@H]1CC[C@]2(C)O,Potency,[1],inactive
same,outcome,[7],inactive
same,Potency,[2],23.7 µM (active)
CCOC(=O)CC(SP(=S)(OC)OC)C(=O)OCC (stereo unspecified),Potency,[1],1.3 µM (active) and 1.74 µM (active)
same,Potency,[4],inactive
same,Potency,[2],30.6 µM (active) and inactive
same,Potency,[3],inactive
CC(Cc1ccccc1)N(C)Cc1ccco1 (stereo unspecified),Potency,[1],inactive
same,Potency,[2],inactive
same,Potency,[3],inactive
COC1CC(=C(c2cccs2)c2cccs2)C[N+](C)(C)C1 (stereo unspecified),Potency,[1],inactive
same,Potency,[4],inactive
same,"activity change, negative = inhibition",[5],-29.5%
same,Potency,[3],15 µM (active)
same,Potency,[6],inactive
C[C@]12CC[C@H]3[C@@H](CCC4=CC(=O)CC[C@@H]43)[C@@H]1CC[C@@H]2OC(=O)CCc1ccco1,Potency,[1],15.5 µM (active)
same,Potency,[2],23.7 µM (active)
same,Potency,[6],inactive
C=CCN1C[C@H](C)N([C@H](c2ccc(C(=O)N(CC)CC)cc2)c2cccc(OC)c2)C[C@H]1C,Potency,[1],inactive
same,Potency,[2],inactive
same,Potency,[3],inactive
same,outcome,[6],inactive [at 9.52 µM]

# From PubChem BioAssay (NCATS)
